Laboratory results as given in PubChem BioAssay (NCATS).
Inconclusive results are not listed. Activity calls are given as the source filed them. Unless noted, the call rests on the fitted dose curve; in most records, active means well fitted curve in either direction with a large enough effect (not every such curve was filed as active); inconclusive means small, poorly fitted or top-dose-only effect, or another doubt; inactive means flat fitted curve, though single readings scatter.

How the values were obtained:
[1] = molecular target: Lysosomal acid glucosylceramidase (Homo sapiens) (UniProt P04062); experiment: Glucocerebrosidase-p2 (AID 348; in the data active means potency below about 10 µM; further: potency means the concentration at half of the fitted maximal effect); settings: purified GBA, blue fluorogenic substrate, 40 min
Lysosomal acid glucosylceramidase (Homo sapiens), sequence (P04062 whole entry, looked up): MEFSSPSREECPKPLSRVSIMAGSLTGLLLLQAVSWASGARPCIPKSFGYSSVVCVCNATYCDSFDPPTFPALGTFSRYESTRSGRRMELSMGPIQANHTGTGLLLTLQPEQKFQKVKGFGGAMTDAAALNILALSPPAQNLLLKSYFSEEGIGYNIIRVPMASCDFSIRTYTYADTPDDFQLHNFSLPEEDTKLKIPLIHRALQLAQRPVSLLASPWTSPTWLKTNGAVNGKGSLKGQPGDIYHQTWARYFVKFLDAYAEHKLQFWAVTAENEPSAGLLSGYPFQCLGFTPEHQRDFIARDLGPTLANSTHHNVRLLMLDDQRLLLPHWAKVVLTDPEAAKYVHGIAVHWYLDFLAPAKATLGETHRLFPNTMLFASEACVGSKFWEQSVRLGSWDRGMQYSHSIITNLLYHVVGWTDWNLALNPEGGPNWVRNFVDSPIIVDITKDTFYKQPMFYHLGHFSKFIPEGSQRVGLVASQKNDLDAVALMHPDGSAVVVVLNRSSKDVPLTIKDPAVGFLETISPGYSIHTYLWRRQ
In short: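 Normal human glucocerebrosidase (0.2 nM) with blue fluorogenic substrate (80 uM final) in citrate/phosphate pH 5.9 with 10mM sodium taurocholate, 0.01% tween-20; 40 min RT, NaOH/glycine stop; fluorescence Ex 365/Em 440; AC50 from a titration from 0.6 nM upwards.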

[2] = AP1 Signaling Pathway (AID 357); settings: ME-180 AP-1-bla reporter, EGF-induced, beta-lactamase ratio, 5 h; at 7.69 µM (top of the series) unless noted;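 further: ME-180 reporter cells stimulated with EGF at its EC50 level; on the % scale 0 is the no-effect control and ±100 the full control effect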
In short: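 Beta-lactamase reporter under AP-1 response element, ME-180 background. Stimulus: EC50 EGF. Compound exposure 5 h, 37 °C. Detection: CCF4, 2.5 h RT, 460/530 nm. Values: AC50 from titration.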

[3] = molecular target: Cytochrome P450 1A2 (Homo sapiens) (UniProt P05177); experiment: p450-cyp1a2 (AID 410; calls by dose curve; further: potency means the concentration at half of the fitted maximal effect;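 on activity change, negative = inhibition: -100% = full effect of reference inhibitor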); settings: recombinant CYP1A2, luciferin-ME demethylation, luminescence; series mostly up to 57 µM
Cytochrome P450 1A2 (Homo sapiens), sequence (P05177 whole entry, looked up): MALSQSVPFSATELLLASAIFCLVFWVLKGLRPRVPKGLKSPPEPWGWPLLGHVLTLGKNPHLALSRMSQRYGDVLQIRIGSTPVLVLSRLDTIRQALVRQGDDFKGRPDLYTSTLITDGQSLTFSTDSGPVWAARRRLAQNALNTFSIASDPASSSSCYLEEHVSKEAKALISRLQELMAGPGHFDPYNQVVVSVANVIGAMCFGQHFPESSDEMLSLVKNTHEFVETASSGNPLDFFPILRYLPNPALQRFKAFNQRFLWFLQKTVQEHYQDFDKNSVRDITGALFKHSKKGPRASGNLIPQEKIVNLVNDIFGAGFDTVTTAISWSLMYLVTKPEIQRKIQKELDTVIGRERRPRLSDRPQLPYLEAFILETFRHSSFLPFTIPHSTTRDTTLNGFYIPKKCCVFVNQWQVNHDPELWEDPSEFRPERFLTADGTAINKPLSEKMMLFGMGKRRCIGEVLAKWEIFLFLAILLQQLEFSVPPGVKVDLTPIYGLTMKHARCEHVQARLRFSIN
In short: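 20nM CYP1A2, 100uM Luciferin-ME (=Km), 100mM KPO4; cpd 10 min RT; +NADPH regen, 60 min RT; stop/detect 20 min; luminescence. Normalized to furafylline 57 uM = full inhibition.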

[4] = NFAT Signaling Pathway (AID 444); settings: Jurkat NFAT-bla M1, carbachol, beta-lactamase ratio, 5 h; at 7.69 µM (top of the series) unless noted;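 further: carbachol stimulus at about its EC50 of 1 µM final; on the % scale 0 is the no-effect control and ±100 the full control effect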
In short: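 Jurkat cells with NFAT-driven β-lactamase reporter and co-expressed M1 receptor, stimulated with carbachol (final 1 uM, ~EC50), compound titration, 5 h at 37 °C. CCF4 loaded 1 h at RT; 460/530 nm ratio gave %activity and AC50.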

[5] = Stat Signaling Pathway (AID 446); settings: ME-180 SIE beta-lactamase reporter, IL-6 stimulated, 5 h; at 7.69 µM (top of the series) unless noted;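 further: ME-180 cervical cancer cells given 40 pM IL-6 alongside compound; SIE-controlled beta-lactamase reporter measured as 460/530 nm FRET emission ratio; on the % scale 0 is the no-effect control and ±100 the full control effect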
In short: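 FRET read-out (405 nm excitation, 460/530 nm emission) of a beta-lactamase reporter under a STAT-inducible element in ME-180 cervical carcinoma cells. Cells with compound receive 40 pM IL-6 for 5 h. Values are normalised to AC90 stimulation and AC90 JAK-inhibitor controls.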

[6] = molecular target: Glucocorticoid receptor (Homo sapiens) (UniProt P04150); experiment: GR-EFC Redistribution (AID 451; calls by dose curve; further: potency means the concentration at half of the fitted maximal effect); settings: CHO-K1 GR-EFC translocation, beta-gal luminescence, 2 h
Glucocorticoid receptor (Homo sapiens), sequence (P04150 whole entry, looked up, the tested form may be a part): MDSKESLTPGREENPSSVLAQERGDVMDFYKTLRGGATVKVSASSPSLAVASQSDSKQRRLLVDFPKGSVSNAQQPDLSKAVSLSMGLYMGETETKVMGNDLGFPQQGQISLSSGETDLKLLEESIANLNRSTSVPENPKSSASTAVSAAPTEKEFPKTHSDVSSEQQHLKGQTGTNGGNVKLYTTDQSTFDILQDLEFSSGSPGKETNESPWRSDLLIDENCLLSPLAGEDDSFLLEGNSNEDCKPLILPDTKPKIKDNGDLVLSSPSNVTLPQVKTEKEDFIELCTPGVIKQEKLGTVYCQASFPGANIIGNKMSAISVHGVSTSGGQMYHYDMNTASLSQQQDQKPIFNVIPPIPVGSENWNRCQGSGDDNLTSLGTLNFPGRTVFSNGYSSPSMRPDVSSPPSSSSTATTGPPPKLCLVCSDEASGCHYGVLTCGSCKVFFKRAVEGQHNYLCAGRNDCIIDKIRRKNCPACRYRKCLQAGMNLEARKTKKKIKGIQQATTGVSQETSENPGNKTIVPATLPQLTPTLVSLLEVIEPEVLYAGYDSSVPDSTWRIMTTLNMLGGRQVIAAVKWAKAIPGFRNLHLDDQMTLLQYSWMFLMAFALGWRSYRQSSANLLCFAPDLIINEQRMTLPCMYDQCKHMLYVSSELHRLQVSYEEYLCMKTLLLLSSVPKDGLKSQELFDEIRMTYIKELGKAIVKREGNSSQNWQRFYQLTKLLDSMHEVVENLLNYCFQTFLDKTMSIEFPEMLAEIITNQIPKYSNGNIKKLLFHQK
In short: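 CHO-K1 cells expressing nuclear EA and GR-ED fragments of b-gal; compounds titrated up to 46 uM final, 2 h at 37 C. GR nuclear translocation read as complemented b-gal luminescence after 1 h RT detection.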

[7] = molecular target: Mitogen-activated protein kinase 10 (Mus musculus) (UniProt Q61831); experiment: JNK3 AlphaScreen Assay (AID 530); settings: JNK3 lysate, c-Jun phosphorylation; series mostly up to 57.1 µM;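 further: kinase came from lysate of stimulated human HepG2 cells; signal reports phosphorylation of biotinylated GST-cJun 1-79 at Ser73 with 10 µM ATP; on the % scale 0 is the no-effect control and ±100 the full control effect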
In short: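 HepG2 lysate (IL-1b/TNFa pre-activated) + biotin-GST-cJun 1-79 + anti-pSer73 cJun; cpd titration, 15 min RT; ATP 10 uM start; Tris pH 7.6, MgCl2, DTT, vanadate; beads in EDTA buffer; AlphaScreen.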

[8] = molecular target: 3',5'-cyclic-AMP phosphodiesterase 4B (Homo sapiens) (UniProt Q07343); experiment: qHTS Assay for Inhibitors of PDE-IV (AID 607; active means well fitted activation curve with a large enough effect in the main read-out, with a control signal flat, not every such curve was filed as active; further: % of control where 0% means no effect); settings: HEK293 ACTOne CNG channel cells, membrane potential fluorescence; series mostly up to 22.9 µM
3',5'-cyclic-AMP phosphodiesterase 4B (Homo sapiens), sequence (Q07343 whole entry, looked up): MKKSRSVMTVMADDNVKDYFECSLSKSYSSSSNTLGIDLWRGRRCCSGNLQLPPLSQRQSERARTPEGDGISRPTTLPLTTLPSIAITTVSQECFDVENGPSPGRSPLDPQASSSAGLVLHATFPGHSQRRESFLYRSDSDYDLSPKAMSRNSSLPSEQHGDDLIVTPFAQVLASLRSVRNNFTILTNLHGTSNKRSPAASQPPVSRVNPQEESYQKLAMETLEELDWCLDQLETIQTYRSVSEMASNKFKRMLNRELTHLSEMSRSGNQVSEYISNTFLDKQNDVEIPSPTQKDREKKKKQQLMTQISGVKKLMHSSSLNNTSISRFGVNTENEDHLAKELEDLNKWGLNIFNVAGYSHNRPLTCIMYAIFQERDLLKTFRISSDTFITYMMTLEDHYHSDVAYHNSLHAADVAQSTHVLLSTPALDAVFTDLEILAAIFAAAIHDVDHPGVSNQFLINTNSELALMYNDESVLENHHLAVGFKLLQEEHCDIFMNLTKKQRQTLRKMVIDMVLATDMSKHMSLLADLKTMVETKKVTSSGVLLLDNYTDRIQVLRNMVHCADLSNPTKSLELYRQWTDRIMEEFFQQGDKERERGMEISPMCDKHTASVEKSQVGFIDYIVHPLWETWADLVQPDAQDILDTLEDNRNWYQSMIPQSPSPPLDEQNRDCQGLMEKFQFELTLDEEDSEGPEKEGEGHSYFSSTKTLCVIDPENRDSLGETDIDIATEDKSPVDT
In short: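 Cell-based read-out of cAMP via a modified cyclic nucleotide-gated channel and membrane potential dye (535/590 nm) in HEK293 cells expressing PDE4 endogenously. Compounds tested up to 22.9 uM final; 100 uM RO 20-1724 reference.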

[9] = molecular target: Cytochrome P450 2C9 (Homo sapiens) (UniProt P11712); experiment: qHTS Assay for Inhibitors and Substrates of Cytochrome P450 2C9 (AID 883; active means well fitted curve in the direction sought with a large enough effect; an effect the other way counts as inactive or inconclusive; further: nearly all actives have a fitted effect of over 60% in size; further: potency means the concentration at half of the fitted maximal effect); settings: recombinant CYP2C9, luciferin-H luminescence, 60 min; series mostly up to 57.1 µM
Cytochrome P450 2C9 (Homo sapiens), sequence (P11712 whole entry, looked up): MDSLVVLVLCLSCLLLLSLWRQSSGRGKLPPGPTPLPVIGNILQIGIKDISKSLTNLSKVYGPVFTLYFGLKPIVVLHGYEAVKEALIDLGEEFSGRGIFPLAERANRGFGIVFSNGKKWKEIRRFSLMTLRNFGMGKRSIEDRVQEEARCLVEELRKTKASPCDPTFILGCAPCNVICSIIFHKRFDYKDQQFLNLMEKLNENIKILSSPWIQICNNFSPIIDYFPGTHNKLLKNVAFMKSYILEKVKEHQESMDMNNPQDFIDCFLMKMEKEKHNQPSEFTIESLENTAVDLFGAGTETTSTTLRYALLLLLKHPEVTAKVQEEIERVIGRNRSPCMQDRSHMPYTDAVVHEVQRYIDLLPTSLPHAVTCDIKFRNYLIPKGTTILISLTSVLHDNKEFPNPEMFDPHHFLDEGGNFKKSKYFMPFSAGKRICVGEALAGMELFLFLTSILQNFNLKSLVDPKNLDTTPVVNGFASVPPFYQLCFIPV
In short: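 Human CYP2C9 (10nM) with Luciferin-H at 100uM (its KM) in 25mM KPO4; compound preincubated 10 min at 37C, then NADPH regeneration for 60 min at 37C. Luciferin read by luminescence after detection reagent; normalized to 57uM sulphaphenazole as full inhibition.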

[10] = molecular target: Cytochrome P450 3A4 (Homo sapiens) (UniProt P08684); experiment: qHTS Assay for Inhibitors and Substrates of Cytochrome P450 3A4 (AID 884; active means well fitted curve in the direction sought with a large enough effect; an effect the other way counts as inactive or inconclusive; further: nearly all actives have a fitted effect of over 50% in size; further: potency means the concentration at half of the fitted maximal effect); settings: recombinant CYP3A4, Luciferin-PPXE luminescence; series mostly up to 57.1 µM
Cytochrome P450 3A4 (Homo sapiens), sequence (P08684 whole entry, looked up): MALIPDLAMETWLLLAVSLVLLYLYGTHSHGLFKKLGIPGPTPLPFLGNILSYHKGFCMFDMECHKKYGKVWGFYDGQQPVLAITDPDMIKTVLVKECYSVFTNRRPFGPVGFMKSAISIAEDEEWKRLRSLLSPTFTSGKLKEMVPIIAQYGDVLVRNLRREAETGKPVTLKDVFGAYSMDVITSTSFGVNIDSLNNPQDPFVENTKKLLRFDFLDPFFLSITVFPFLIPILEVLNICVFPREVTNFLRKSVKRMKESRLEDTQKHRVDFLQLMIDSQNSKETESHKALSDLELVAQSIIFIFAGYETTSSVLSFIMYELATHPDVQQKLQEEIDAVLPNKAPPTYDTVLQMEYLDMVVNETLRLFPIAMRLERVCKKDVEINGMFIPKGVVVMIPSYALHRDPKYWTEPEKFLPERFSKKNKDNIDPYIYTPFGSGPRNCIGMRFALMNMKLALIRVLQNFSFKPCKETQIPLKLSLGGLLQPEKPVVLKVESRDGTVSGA
In short: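 Luminescent readout of luciferin produced by CYP3A4 (20 nM) dealkylation of Luciferin-PPXE, 25 uM (its KM). NADPH-driven reaction ran 60 min at RT after 10 min compound preincubation; data scaled to 57 uM ketoconazole as 100% inhibition.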

[11] = molecular target: Cytochrome P450 3A4 (Homo sapiens) (UniProt P08684); experiment: qHTS Assay for Activators of Cytochrome P450 3A4 (AID 885; active means well fitted curve in the direction sought with a large enough effect; an effect the other way counts as inactive or inconclusive; further: nearly all actives have a fitted effect of over 65% in size; further: potency means the concentration at half of the fitted maximal effect); settings: recombinant CYP3A4, Luciferin-PPXE luminescence, 60 min; series mostly up to 57.1 µM
In short: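 Luminescent readout of luciferin formed from 25 uM Luciferin-PPXE (KM level) by 20 nM CYP3A4 in 200 mM KPO4, with 60 min NADPH-driven reaction at room temperature after 10 min compound exposure. Ketoconazole (57 uM) defined 100% inhibition.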

[12] = molecular target: Cytochrome P450 2D6 (Homo sapiens) (UniProt P10635); experiment: qHTS Assay for Inhibitors and Substrates of Cytochrome P450 2D6 (AID 891; active means well fitted curve in the direction sought with a large enough effect; an effect the other way counts as inactive or inconclusive; further: nearly all actives have a fitted effect of over 60% in size; further: potency means the concentration at half of the fitted maximal effect); settings: recombinant CYP2D6, luciferin-ME EGE luminescence; series mostly up to 57.1 µM
Cytochrome P450 2D6 (Homo sapiens), sequence (P10635 whole entry, looked up): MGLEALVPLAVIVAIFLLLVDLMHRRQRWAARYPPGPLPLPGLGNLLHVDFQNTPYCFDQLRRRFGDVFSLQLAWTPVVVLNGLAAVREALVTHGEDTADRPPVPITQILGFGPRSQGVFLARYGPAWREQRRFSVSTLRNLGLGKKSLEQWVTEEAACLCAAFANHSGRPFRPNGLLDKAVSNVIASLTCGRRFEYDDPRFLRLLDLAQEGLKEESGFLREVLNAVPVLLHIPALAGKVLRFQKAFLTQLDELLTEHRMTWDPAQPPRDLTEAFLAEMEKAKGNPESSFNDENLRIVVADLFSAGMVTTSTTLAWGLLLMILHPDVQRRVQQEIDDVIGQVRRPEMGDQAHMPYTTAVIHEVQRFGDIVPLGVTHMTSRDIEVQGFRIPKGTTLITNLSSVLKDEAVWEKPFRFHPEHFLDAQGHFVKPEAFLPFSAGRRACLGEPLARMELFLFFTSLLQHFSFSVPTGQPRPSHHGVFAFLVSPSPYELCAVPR
In short: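 Luminescent read-out of luciferin formed by 5 nM human CYP2D6 demethylating 30 uM Luciferin-ME EGE (Km level) over 60 min at room temperature after NADPH regeneration addition. Data normalized to full inhibition by 1.43 uM quinidine.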

[13] = molecular target: Cytochrome P450 2C19 (Homo sapiens) (UniProt P33261); experiment: qHTS Assay for Inhibitors and Substrates of Cytochrome P450 2C19 (AID 899; active means well fitted curve in the direction sought with a large enough effect; an effect the other way counts as inactive or inconclusive; further: nearly all actives have a fitted effect of over 60% in size; further: potency means the concentration at half of the fitted maximal effect); settings: recombinant CYP2C19, luciferin-H EGE luminescence; series mostly up to 57.1 µM
Cytochrome P450 2C19 (Homo sapiens), sequence (P33261 whole entry, looked up): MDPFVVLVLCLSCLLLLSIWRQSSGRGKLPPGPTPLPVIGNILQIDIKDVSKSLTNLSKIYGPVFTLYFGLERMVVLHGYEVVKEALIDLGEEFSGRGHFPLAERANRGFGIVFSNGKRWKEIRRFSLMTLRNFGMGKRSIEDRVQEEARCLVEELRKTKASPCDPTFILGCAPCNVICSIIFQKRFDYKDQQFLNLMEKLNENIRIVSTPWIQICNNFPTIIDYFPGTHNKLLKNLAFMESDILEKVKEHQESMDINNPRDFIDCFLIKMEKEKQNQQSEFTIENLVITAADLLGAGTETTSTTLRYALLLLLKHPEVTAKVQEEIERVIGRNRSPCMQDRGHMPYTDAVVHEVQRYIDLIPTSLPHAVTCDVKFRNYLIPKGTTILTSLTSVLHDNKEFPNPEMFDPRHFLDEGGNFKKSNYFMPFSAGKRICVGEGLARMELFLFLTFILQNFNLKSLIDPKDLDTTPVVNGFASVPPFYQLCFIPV
In short: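 5 nM human CYP2C19 with 10uM Luciferin-H EGE (at KM) in 50mM KPO4, compound preincubated 10 min at 37C, then NADPH regeneration for 60 min at 37C. Luciferin read by luminescence after detection reagent; normalized to 57uM ketoconazole as full inhibition.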

[14] = qHTS Assay for Lipid Storage Modulators (AID 1519; calls by dose curve); settings: Drosophila S3 cells, BODIPY lipid droplet/cell ratio, laser cytometry, cells loaded with oleic acid; for activity change, negative = inhibition: at 57.5 µM (top of the series)
In short: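 Cells seeded at 5,000 per well were treated with compounds over a concentration series and loaded with oleic acid (400 uM, as added). Lipid droplet fluorescence (488 nm excitation, 500-530 nm channel) was read by laser-scanning cytometry and normalized to 20 uM Triacsin C.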

[15] = Primary qHTS for small molecule stabilizers of the endoplasmic reticulum resident proteome: Secreted ER Calcium Modulated Protein (SERCaMP) assay (AID 1508630; active means well fitted curve in the direction sought with a large enough effect; an effect the other way counts as inactive or inconclusive; further: on the % scale 0 is the no-effect control and ±100 the full control effect); settings: SH-SY5Y GLuc-SERCaMP (Gaussia luciferase released on ER calcium loss) secretion, thapsigargin, luminescence; series mostly up to 38.4 µM
In short: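 The SH-SY5Y reporter protocol was run at 3 concentrations up to 38.3 uM (primary) or 11 concentrations (follow-up): 16 h compound, 100 nM thapsigargin for 4 h, then extracellular luciferase luminescence.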

[16] = qHTS Assay for Identification of Small Molecule Agonists for Hypoxia Response Element Signaling Pathway (AID 914; active means well fitted activation curve with a large enough effect in the signal ratio, with a control signal flat, not every such curve was filed as active; the % refers to the signal ratio; further: % of control where 0% means no effect); settings: ME-180 (cervical carcinoma) HRE-bla reporter, beta-lactamase ratio, CoCl2, 17 h; activation: stronger effect = higher value
In short: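 A beta-lactamase reporter under hypoxia response element control in ME-180 cells served as the system. Compound titrations plus EC50 CoCl2 ran 17 h at 37 degrees Celsius; AC50 values were fitted from %Activity.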

[17] = measured here: cell count channel max response
[18] = measured here: lipid channel max response

Row | Compound | Potency [1] | activity change, negative = inhibition [2] | Potency [3] | activity change, negative = inhibition [4] | activity, negative = inhibition [5] | Potency [6] | outcome [7] | Potency [8] | Potency [9] | Potency [10] | Potency [11] | Potency [12] | Potency [13] | activity change, negative = inhibition [14] | max response [14, 17] | max response [14, 18] | Potency [15] | activation [16]
1 | O=C(c1cc(C(F)(F)F)cc(C(F)(F)F)c1)N1CCC[C@@]2(CCN(Cc3ccncc3)C2)C1 | > 11.4 µM (inactive) | -6.9% (inactive) | 12.6 µM (active) | -25.1% (inactive) | -8.97% (inactive) | > 46 µM (inactive) | inactive | inactive | 0.0794 µM (active) | 0.501 µM (active) | inactive | 5.01 µM (active) | 0.199 µM (active) | 7.2% (inactive) | 20.1% | 28.8% | inactive | 
2 | COC(=O)N1CCC2(CC1)CN(c1ccccn1)C2 | > 11.4 µM (inactive) | -6.58% (inactive) | inactive | -21.4% (inactive) | 9.9% (inactive) | > 46 µM (inactive) | inactive | inactive |  | inactive | 25.1 µM (active) |  |  | 1.4% (inactive) | 2.42% | 5.09% | inactive | 
3 | O=C(Oc1ccccc1)N1CCC2(CC1)CCN(c1ccccc1)CC2 | > 11.4 µM (inactive) | 20.6% (inactive) | inactive | -26.1% (inactive) | -1.28% (inactive) | > 46 µM (inactive) | inactive | inactive |  | inactive | 3.16 µM (active) |  |  | -1.08% (inactive) | -1.11% | -1.37% | inactive | 
4 | CN1CCCC2(CCN(C(=O)c3cnccn3)CC2)C1 | > 11.4 µM (inactive) | -9.74% (inactive) | inactive | -25% (inactive) | 3.76% (inactive) | > 46 µM (inactive) | inactive | inactive |  |  | inactive |  |  | -0.798% (inactive) | 2.95% | 3.48% | inactive | 
5 | CS(=O)(=O)N1CCC2(CCN(c3cccc(-c4ccccc4)c3)CC2)CC1 | > 11.4 µM (inactive) | -1.25% (inactive) | inactive | 10.1% (inactive) | -21% (inactive) | > 46 µM (inactive) | inactive | inactive | inactive |  |  |  | inactive | -1.6% (inactive) | 19.1% | 18.7% | inactive | 
6 | COc1ccc(C(=O)N2CCC3(CCCN(Cc4ccncc4)C3)CC2)cc1 | > 11.4 µM (inactive) | -3.23% (inactive) | inactive | -17.9% (inactive) | 2.74% (inactive) | > 46 µM (inactive) | inactive | inactive | 3.16 µM (active) | 7.94 µM (active) | inactive |  |  | 3.4% (inactive) | 2.99% | 8.92% | inactive | 
7 | O=C(c1csnn1)N1CCC[C@@]2(CCN(c3ccccn3)C2)C1 | > 11.4 µM (inactive) | -10.6% (inactive) | inactive | -7.38% (inactive) | 8.47% (inactive) | > 46 µM (inactive) | inactive | inactive |  |  | inactive |  |  | 3.43% (inactive) | 4.63% | 10.9% | inactive | 
8 | CC(C)NC(=O)N1CCC2(CC1)CCN(C(=O)c1cc(C(F)(F)F)cc(C(F)(F)F)c1)CC2 | > 11.4 µM (inactive) | -12% (inactive) | inactive | 25.7% (inactive) | -9.32% (inactive) | > 46 µM (inactive) | inactive | inactive | inactive | inactive |  |  |  | -0.11% (inactive) | -8.79% | -7.75% | inactive | 9.62% (inactive)
9 | CC(=O)N1CCC[C@@]2(CCN(c3ccncc3)C2)C1 | > 11.4 µM (inactive) | 2.82% (inactive) | inactive | 3.22% (inactive) | -0.448% (inactive) | > 46 µM (inactive) | inactive | inactive |  |  | inactive |  |  | 2.25% (inactive) | 8.59% | 14.8% | inactive | 
10 | Cc1noc(C)c1C(=O)N1CCC[C@@]2(CCN(C(=O)Nc3cccc(F)c3)C2)C1 | > 11.4 µM (inactive) | -2.75% (inactive) | inactive | 9.58% (inactive) | 8.15% (inactive) | > 46 µM (inactive) | inactive | inactive |  | 5.01 µM (active) | inactive |  |  | 3.82% (inactive) | 8.32% | 13.6% | inactive | 
11 | COCC(=O)N1CCC[C@@]2(CCN(C(=O)Nc3cccc(C#N)c3)C2)C1 | > 11.4 µM (inactive) | 0.866% (inactive) | inactive | -2.97% (inactive) | 2.49% (inactive) | > 46 µM (inactive) | inactive | inactive | inactive | inactive |  | inactive | inactive | 4.94% (inactive) | 13.7% | 21.6% | inactive | 
12 | COC(=O)N1CCC2(CCCN(C(=O)Nc3cccc(F)c3)C2)CC1 | > 11.4 µM (inactive) | -3.15% (inactive) | inactive | -20.9% (inactive) | -5.21% (inactive) | > 46 µM (inactive) | inactive | inactive |  |  | inactive |  |  | -17.4% (inactive) | -0.146% | -17.1% | inactive | 
